Screens: PubChem, National Center for Advancing Translational Sciences (NCATS)
This is a sample that favours compounds with a hit; in the whole collection about 3.6% have one here.
mTORC1 inh = reduces mTORC1 signaling in Tsc2 and p53 null MEF cells. Tsc2-/- p53-/- MEF, phospho-rpS6 immunofluorescence/PI, 24 h. Potency, µM (top dose mostly 38.3 µM), for the others: at the top dose activity change, negative = inhibition, most hits filed as inhibitors. 44,000 tested, 0.78% active;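 note: potency is the fitted concentration of half-maximal effect; plate controls were DMSO for no effect and rapamycin for full effect; nearly all actives have a fitted effect of over 50% in size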
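Tsc2-/-, p53-/- mouse embryonic fibroblasts (empty-vector line) exposed to compound 24 hrs at 37 C, fixed, immunostained for phospho-rpS6 and counterstained with propidium iodide. Acumen laser scanning gives % positive cells from Alexa 488/PI ratio, thresholded using 7.5 nM rapamycin; PI count gives viability.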
PMP22 txn = PMP22 gene transcription modulation | S16 Pmp22-F2sN Schwann cells, FLuc/NLuc coincidence luminescence, 24 h | Potency, µM (top dose mostly 57.5 µM), for the others: at the highest dose activity change, negative = inhibition, hits mostly inhibitors | 43,000 tested, 2% active; active = clear falling dose curves in both reporters; inconclusive = both reporters move, but less clearly or upward; inactive = either reporter flat; the % is the NLuc reporter signal; note: potency is the fitted concentration of half-maximal effect; % is set by controls: 0 for no effect and ±100 for the full control effect
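qHTS, 1536-well. Cells seeded, compounds added by pin tool, 24 h 37C. Nano-Glo reagent 1 (lysis/FLuc), 10 min RT, read; Stop&Glo, 10 min RT, read NLuc.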
OvCa metastasis = blocks SKOV3ip1 adhesion and invasion in omental model | SKOV3ip1-GFP adhesion/invasion on 3D omental model, fluorescence | Potency, µM (doses to about 45.8 µM), for inactives: at the top dose activity change, negative = inhibition, hits mostly inhibitors | 46,000 tested, 0.1% active | AID 1963576;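 note: potency is the fitted concentration of half-maximal effect; plate controls were DMSO wells for no effect and tomatine positive control wells for full effect; nearly all actives have a fitted effect of over 65% in size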
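Primary human omental fibroblast/mesothelial 3D culture pre-formed 48 h. SKOV3ip1-GFP cells added with compounds (0.36-46 umol/L), incubated 2 h RT/16 h 37 C, fixed; GFP cells quantified at 488/509 nm.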
GALC G270D act = raises human GALC G270D mutant activity in cells; Potency, µM (highest dose often 57.5 µM), actives largely listed as activators; 45,000 tested, 0.1% active; AID 1159614; 145M-Twi-hGALC-G270D cells, HMU-beta-Gal fluorescence, 48 h; note: potency is the fitted concentration of half-maximal effect; 0% is about no effect; nearly all actives have a fitted effect of over 65% in size
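qHTS, 1536-well; 145M-Twi-hGALC-G270D cells (WT line also made) in DMEM/F12 + 10% FBS; compound incubation on live cells; HMU-β-gal 0.1 mM final, pH 5.2, NaTC; carbonate stop; fluorescence increase = enhanced residual activity.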
NTMT1 inhibitor = NTMT1 methyltransferase inhibition. NTMT1 MTase-Glo SAH luminescence, purified enzyme. Potency, µM (top dose mostly 114 µM), for the others: at the top dose activity change, negative = inhibition, hits mostly inhibitors. Q9BV86. 59,000 tested, 2.5% active;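 note: potency is the fitted concentration of half-maximal effect; plate controls were DMSO vehicle for no effect and no enzyme for full effect; nearly all actives have a fitted effect of over 65% in size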
Target sequence (Q9BV86 whole entry, looked up): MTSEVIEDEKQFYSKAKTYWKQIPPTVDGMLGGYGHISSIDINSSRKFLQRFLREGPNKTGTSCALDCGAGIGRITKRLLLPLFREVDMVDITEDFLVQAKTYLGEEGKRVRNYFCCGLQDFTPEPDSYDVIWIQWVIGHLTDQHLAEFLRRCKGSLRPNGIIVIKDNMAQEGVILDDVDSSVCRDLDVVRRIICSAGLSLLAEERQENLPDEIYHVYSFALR
S16 viability = S16 Schwann cell cytotoxicity; S16 Pmp22-F2sN Schwann cells viability, CellTiter-Glo, 24 h; Potency, µM (highest dose often 57.5 µM), for inactives: top-dose activity change, negative = cytotoxicity, usual class: cytotoxic; 43,000 tested, 0.48% active; AID 1508642; note: potency is the fitted concentration of half-maximal effect; % is set by controls: 0 for no effect and ±100 for the full control effect; nearly all actives have a fitted effect of over 65% in size
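S16 Schwann cells carrying the Pmp22-F2sN reporter, seeded in 1536-well format, were exposed to library compounds for 24 h at 37C. Viability was read as CellTiter-Glo luminescence after 15 min at room temperature.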
NLuc sat counter = counter-screen for PMP22 expression modulators: NanoLuc inhibition, saturating substrate; shares compounds with PMP22 txn; Secreted NLuc enzyme (filtered S16 cell medium), Nano-Glo luminescence; Potency, µM (series often up to 57.5 µM), for inactives: top-dose activity change, negative = inhibition, hits mostly inhibitors; 690 tested, 4% active; AID 1508638; note: potency is the fitted concentration of half-maximal effect; % is set by controls: 0 for no effect and ±100 for the full control effect
NLuc Km ctr = inhibits NanoLuc under Km conditions, PMP22 counter-screen. 690 tested, 5% active. shares compounds with PMP22 txn. secreted NLuc enzyme, coelenterazine luminescence, Km conditions. Potency, µM (titrated, usually from 57.5 µM), for the others: at the top dose activity change, negative = inhibition, actives largely listed as inhibitors; note: potency is the fitted concentration of half-maximal effect; % is set by controls: 0 for no effect and ±100 for the full control effect
FLuc ctr PMP22 = inhibits firefly luciferase, PMP22 counter-screen. shares compounds with PMP22 txn. purified P. pyralis FLuc, luminescence, 10 min. Potency, µM (top dose mostly 57.5 µM), for the others: at the highest dose activity, negative = inhibition, most hits filed as inhibitors. 690 tested, under 10 active. AID 1508640; note: % of control where 0% means no effect
Target sequence (P08659 whole entry, looked up): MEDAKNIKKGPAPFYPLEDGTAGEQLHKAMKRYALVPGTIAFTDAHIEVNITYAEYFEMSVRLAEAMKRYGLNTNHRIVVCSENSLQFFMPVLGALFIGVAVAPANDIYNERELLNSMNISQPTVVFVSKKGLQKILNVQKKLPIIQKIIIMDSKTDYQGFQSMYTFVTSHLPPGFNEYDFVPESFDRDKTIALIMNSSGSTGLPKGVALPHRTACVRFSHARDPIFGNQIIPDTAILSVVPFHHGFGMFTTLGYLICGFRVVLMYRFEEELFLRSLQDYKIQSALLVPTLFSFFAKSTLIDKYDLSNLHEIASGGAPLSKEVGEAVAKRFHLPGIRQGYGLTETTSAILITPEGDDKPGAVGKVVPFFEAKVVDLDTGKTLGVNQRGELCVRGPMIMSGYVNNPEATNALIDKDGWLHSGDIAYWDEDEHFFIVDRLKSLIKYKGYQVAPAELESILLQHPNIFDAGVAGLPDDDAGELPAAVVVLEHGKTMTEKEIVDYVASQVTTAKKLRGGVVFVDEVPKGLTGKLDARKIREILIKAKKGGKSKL
S16 viab conf = confirmation of cytotoxicity in S16 Pmp22-F2sN Schwann cells (luciferase reporters placed in the Pmp22 gene). shares compounds with PMP22 txn. S16 Schwann cells viability, CellTiter-Glo ATP luminescence, 24 h. Potency, µM (doses to about 57.5 µM), for inactives: at the top dose activity change, negative = viability loss, actives largely listed as cytotoxic. 690 tested, 7% active; note: potency is the fitted concentration of half-maximal effect; % is set by controls: 0 for no effect and ±100 for the full control effect
PMP22 txn conf = PMP22 transcription modulation, confirmatory. 690 tested, 22% active. Potency, µM (series often up to 57.5 µM), without a hit: top-dose activity change, negative = inhibition, actives largely listed as inhibitors. shares compounds with PMP22 txn. S16 Schwann cells Pmp22-F2sN, dual luciferase, 24 h; active = clear falling dose curves in both reporters; inconclusive = both reporters move, but less clearly or upward; inactive = either reporter flat; the % is the FLuc reporter signal; note: potency is the fitted concentration of half-maximal effect
PMP22 HiBiT cnf = confirmation of modulators of rat PMP22 protein expression; shares compounds with PMP22 txn; 95 tested, under 10 active; Potency, µM (series often up to 27.9 µM), inactives show top-dose activity change, negative = inhibition, hits mostly inhibitors; AID 1508647; S16 Schwann cells Pmp22-HiBiT, luminescence, 48 h
The depositor's hits bear a star; i = inactive; ? = inconclusive; · = no result shown; [ ] = dose if it differs, or a comment. Unless noted, calls come from the whole dose curve; as a rule, active = well fitted curve in the direction sought with a large enough effect; inconclusive = small, poorly fitted or top-dose-only effect, or another doubt; inactive = no such curve, though single readings can be large; an effect the other way counts as inactive or inconclusive.

SMILES	mTORC1 inh	PMP22 txn	OvCa metastasis	GALC G270D act	NTMT1 inhibitor	S16 viability	NLuc sat counter	NLuc Km ctr	FLuc ctr PMP22	S16 viab conf	PMP22 txn conf	others
CCN(CC)CCCNC(=O)c1ccc2c(c1)sc1nc(-c3ccc(C)cc3)cn12	6%	10µM*	?	i	50µM*	?	?	?	15µM*	15µM*	15µM*
Oc1ccccc1Nc1nc2ccccc2n2nnnc12	-4%	?	i	i	-4%	9%	·	·	·	·	·
CCOC(=O)c1ccccc1NC(=O)c1nn(C)c2c1COc1ccccc1-2	-17%	17µM*	-6%	i	-12%	9%	-7%	2%	-14%	-8%	18µM*
COc1ccc(CCNc2nc3c(c(=O)n(C)c(=O)n3C)n2Cc2ccc(F)cc2)cc1OC	-18%	10µM*	?	i	-7%	?	?	?	10%	-23%	-26%
Cc1ccc(Nc2cc(C(=O)NC3CCCC3)c3ccccc3n2)cc1C	-13%	2.8µM*	-11%	i	9%	-8%	2%	1%	?	9%	-11%
COc1ccc(Nc2c3c(nc4ccccc24)CCC3)cc1Cl	?	10µM*	i	i	?	?	-19%	-2%	3%	-24%	?
COc1cc2c(cc1OCCCN1CCCC1)N=C(N)C21CCC1	·	·	·	·	1%	·	·	·	·	·	·
COc1ccc(Nc2nc3c(S(=O)(=O)c4ccccc4)nnn3c3ccsc23)cc1OC	-5%	-7%	-7%	i	-2%	14%	·	·	·	·	·
Cc1cc2c(cc1S(=O)(=O)NCc1ccccc1Cl)OCC(=O)N2	-1%	12%	-1%	i	-6%	0%	·	·	·	·	·
CCSc1ncc(Cl)c(C(=O)Nc2nc3ccc(OC)cc3s2)n1	4%	-11%	3%	i	11%	0%	·	·	·	·	·
COc1cccc(CNc2ccc(S(=O)(=O)Nc3nc4c(C)cccc4s3)cc2)c1O	·	·	·	·	-1%	·	·	·	·	·	·
CCOc1ccc(C(=O)N2CCc3cc(OC)c(OC)cc3C2COc2ccc3c(C)cc(=O)oc3c2)cc1OCC (stereo not given)	-2%	13µM*	-2%	i	7%	-2%	-7%	5%	5%	1%	-34%
CCOC(=O)c1c(C)oc2ccc(N(C(=O)c3ccncc3)S(=O)(=O)c3ccc(F)cc3)cc12	6%	?	-4%	i	16%	-12%	·	·	·	·	·
COCCCNC(=O)c1ccc(Cn2c(=O)c3ccccc3n(Cc3ccccc3C)c2=O)cc1	-16%	?	-24%	i	3%	2%	·	·	·	·	·
Cc1ccc2c(c1)C(=O)C(=O)N2Cc1ccc(OCCC(C)C)cc1	-13%	4.6µM*	?	i	-2%	-12%	-11%	1%	-8%	-6%	12µM*
CCOCCc1nn2c(=O)cc(COC(=O)c3ccccc3NC(=O)CC(C)C)nc2s1	6%	?	12%	i	26%	-2%	·	·	·	·	·
CC(=O)NCCC(=O)N[C@@H](CCC(N)=O)C(=O)N[C@@H](CO)C(=O)N[C@@H](CCC(N)=O)C(=O)N[C@@H](CCC(N)=O)C(=O)N[C@H](C(=O)N[C@@H](Cc1ccccc1)C(=O)N[C@]1(C)CCCCCCC=CCCC[C@@](C)(C(=O)N[C@@H](CCC(N)=O)C(=O)N[C@@H](CC(N)=O)C(N)=O)NC(=O)[C@H](CC(C)C)NC(=O)[C@H](CC(C)C)NC(=O)[C@@H](CCCNC(=N)N)NC(=O)[C@H](Cc2c[nH]c3ccccc23)NC(=O)[C@H](CC(C)C)NC(=O)[C@H](CC(N)=O)NC1=O)[C@H](C)O	·	·	-5%	·	?	·	·	·	·	·	·
CCCN(C(=O)Cn1nc(Cc2ccncc2)c2ccccc2c1=O)c1ccccc1C	-10%	13µM*	i	i	-4%	22%	?	?	-3%	8%	?
COc1ccccc1NC(=O)c1oc2ccccc2c1NC(=O)c1c(F)cccc1F	2%	-24%	-8%	i	3%	-25%	·	·	·	·	·
COc1ccccc1Nc1nn2c(=O)c3ccc(C(=O)NC4CCCCC4)cc3nc2s1	1%	?	-15%	i	17%	6%	·	·	·	·	·
COc1cc2c(=O)c(C(=O)c3ccc(C)c(C)c3)cn(Cc3ccccc3F)c2cc1OC	-17%	17µM*	-2%	i	-24%	-26%	0.39µM*	0.48µM*	-16%	-3%	?
O=C(NC1CCN(Cc2ccccc2)CC1)c1ccc(Cn2c(=O)c3ccccc3n(Cc3ccc(Cl)cc3)c2=O)cc1	-3%	12µM*	-9%	i	0%	5%	-7%	0%	8%	12µM*	11µM*
O=C(CCS(=O)(=O)c1nc(-c2cccs2)cc(C(F)(F)F)n1)Nc1ccc(OC(F)(F)F)cc1	-17%	?	0%	i	-1%	?	-3%	?	2%	?	9.1µM*	PMP22 HiBiT cnf=?
Cc1nn2c(=O)cc(COC(=O)c3ccccc3NC(=O)c3cccs3)nc2s1	0%	7.1µM*	11%	i	-5%	-8%	-4%	2%	-3%	9%	32%
COc1ccc(CN2CCN(Cc3cc(=O)oc4cc(C)ccc34)CC2)c(OC)c1OC	?	17µM*	i	i	-7%	?	-15%	5%	3%	-28%	-21%
CN1CCN(C(=O)c2cccc(-c3ccc(CNc4ccc(N5CCN(C(=O)OC(C)(C)C)CC5)cc4)o3)c2)CC1	·	·	·	·	-27%	·	·	·	·	·	·
